PubChem BioAssay (NCATS)
Results filed as inconclusive are left out. Calls of active or inactive are those of the source. Calls follow the shape of the dose curve; as a rule, active = well fitted curve in the direction sought with a large enough effect; inconclusive = small, poorly fitted or top-dose-only effect, or another doubt; inactive = no such curve, though single readings can be large or run the other way.

The compounds below were run against Nuclear receptor subfamily 1 group I member 2 (Homo sapiens) (UniProt O75469) (assay: Dual reporter qHTS for antagonist of Pregnane X Receptor (hPXR) against the NCATS DSHEA and TCM libraries: Luminescence Readout (AID 1920060;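 also: HepG2 cells carrying hPXR luciferase reporter stimulated with rifampicin at 2 µM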)). Settings: hPXR dual reporter cells, luciferase luminescence, antagonist mode; series mostly up to 40 µM.
Chain of Nuclear receptor subfamily 1 group I member 2 (Homo sapiens) (O75469 whole entry, looked up): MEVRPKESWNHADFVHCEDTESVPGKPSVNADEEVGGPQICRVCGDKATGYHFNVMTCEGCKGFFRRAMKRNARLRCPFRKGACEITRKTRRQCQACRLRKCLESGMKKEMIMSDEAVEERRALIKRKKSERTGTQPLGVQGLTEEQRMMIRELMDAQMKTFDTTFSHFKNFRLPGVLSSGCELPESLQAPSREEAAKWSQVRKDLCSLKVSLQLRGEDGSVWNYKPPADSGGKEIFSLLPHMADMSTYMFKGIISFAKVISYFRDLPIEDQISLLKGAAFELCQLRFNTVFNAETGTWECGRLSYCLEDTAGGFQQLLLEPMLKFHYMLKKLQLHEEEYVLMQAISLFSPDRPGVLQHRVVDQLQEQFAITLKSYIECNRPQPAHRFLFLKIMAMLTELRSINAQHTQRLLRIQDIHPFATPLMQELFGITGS
Procedure, shortened: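 HepG2 hPXR-Luc, 2000 cells/well, charcoal-stripped FBS medium; 5 h attach; RIF 2 uM final; 24 h 37C/5% CO2; CellTiter-Fluor 1 h, fluor 405/540; ONE-Glo 30 min RT, lum.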

Row | Compound | outcome
1 | Oc1cc(O)c2c(c1)O[C@@H](c1cc(O)c(O)c(O)c1)[C@H](O)C2 | inactive
2 | O=C(O[C@@H]1Cc2c(O)cc(O)cc2O[C@@H]1c1ccc(O)c(O)c1)c1cc(O)c(O)c(O)c1 | inactive
3 | C=CCc1ccc(OC)c(OC)c1 | inactive
4 | C=C(C)C1CC=C(C)C(O)C1 (stereo unspecified) | inactive
5 | CC1=C2[C@H](/C=C(\C)C(=O)O)CC[C@@H](C)[C@H]2CC1 | inactive
6 | C=C1CC[C@H]2C[C@@H]1C2(C)C | inactive
7 | C=C1C[C@@]23CC[C@H]4[C@@](C)(CCC[C@@]4(C)C(=O)O[C@@H]4O[C@H](CO)[C@@H](O)[C@H](O)[C@H]4O[C@@H]4O[C@H](CO)[C@@H](O)[C@H](O)[C@H]4O)[C@@H]2CC[C@]1(O[C@@H]1O[C@H](CO)[C@@H](O)[C@H](O)[C@H]1O[C@@H]1O[C@H](CO)[C@@H](O)[C@H](O)[C@H]1O)C3 | inactive
8 | CC(C)=CCC[C@](C)(O[C@@H]1O[C@H](CO)[C@@H](O)[C@H](O)[C@H]1O)[C@H]1CC[C@]2(C)[C@@H]1[C@H](O)C[C@@H]1[C@@]3(C)CC[C@H](O)C(C)(C)[C@@H]3[C@@H](O[C@@H]3O[C@H](CO)[C@@H](O)[C@H](O)[C@H]3O)C[C@]12C | inactive
9 | CCCCC/C=C/C/C=C/CCCCCCCC(=O)O | inactive
10 | CCCCCC(=O)O | inactive
11 | CC(C)(O)[C@@H]1CC[C@](C)([C@H]2[C@@H](O)C[C@@]3(C)[C@@H]4C[C@H](O)[C@H]5C(C)(C)[C@@H](O[C@@H]6OC[C@@H](O)[C@H](O)[C@H]6O[C@@H]6O[C@H](CO)[C@@H](O)[C@H](O)[C@H]6O)CC[C@@]56C[C@@]46CC[C@]23C)O1 | inactive
